The text below walks through data of PubChem BioAssay (NCATS).

The structures appear in SMILES notation. Results filed as inconclusive are left out. Calls of active or inactive are those of the source. Calls follow the shape of the dose curve; as a rule, active = well fitted inhibition curve with a large enough effect; inconclusive = small, poorly fitted or top-dose-only effect; inactive = flat fitted curve, though single readings scatter. Where a SMILES comes first, the peptide text is derived from it. Bridges are numbered along the chain shown (N, C = ends). [ ]: non-standard residue; d: D form. hArg = N=C(N)NCCCC[C@H](N)C(=O)O; Mpa = O=C(O)CCS
Potency is read from the fitted curve at half-maximal effect.

For one experiment, the system named is SC27B. Nature of the experiment: qHTS profiling for inhibitors of Plasmodium falciparum proliferation (AID 504749). Also: nearly all actives have a fitted effect of over 60% in size.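 As to activity, negative = inhibition: 0% = DMSO vehicle and full inhibition = artemisinin control.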 To be noted: P. falciparum in erythrocytes, SYBR Green DNA, 72 h; series mostly up to 28.7 µM; activity, negative = inhibition: at the top concentration. The method in brief:
(§1)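 Each compound contacts P. falciparum-infected red blood cells for 72 h at 37 C; lysis buffer (Tris, EDTA, saponin, Triton X, SYBR Green I) is added and fluorescence measured next morning; values normalized to controls.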
As to `NC(=O)[C@@H]1CSSCCC(=O)N[C@@H](CCCCN=C(N)N)C(=O)NCC(=O)N[C@@H](CC(=O)O)C(=O)N[C@@H](Cc2c[nH]c3ccccc23)C(=O)N2CCC[C@H]2C(=O)N1` ([Mpa][hArg]GDWPC-NH2; disulfide 1-7), the “activity, negative = inhibition” value was -1.37% (inactive).

`Cc1ccc(C(C)C)c(O)c1`: the “activity, negative = inhibition” value is 2.9% (inactive).

`CC[N+](C)(CC)CCOC(=O)C1c2ccccc2Oc2ccccc21`: the “activity, negative = inhibition” value is 2.92% (inactive).

In the case of `COc1ccccc1Oc1c(NS(=O)(=O)c2ccc(C(C)(C)C)cc2)nc(-c2ncccn2)nc1OCCO`, the “activity, negative = inhibition” value is -25.9% (inactive).

Take `Cc1ccc(S(=O)(=O)NC(=O)NC2CCCCCCC2)cc1`: the “activity, negative = inhibition” value was 8.35% (inactive).

As to `CCCNC(C)(C)COC(=O)c1ccccc1`, the “activity, negative = inhibition” value is -8.86% (inactive).

For the molecule `C[C@@H]1CCC[C@H](C)N1`, the “activity, negative = inhibition” value is 16.3% [at 12.8 µM] (inactive).

For `CCOC(=O)[C@H](CCc1ccccc1)N[C@@H](C)C(=O)N1CCC[C@H]1C(=O)O`, the “activity, negative = inhibition” value is 11.8% (inactive).

With `c1ccc2[nH]ccc2c1`, the “activity, negative = inhibition” value is -1.8% (inactive).

In the case of `NS(=O)(=O)c1ccc(C(=O)O)cc1`, the “activity, negative = inhibition” value was 8.12% (inactive).

Regarding `O=C(Cn1ccnc1[N+](=O)[O-])NCc1ccccc1`, the “activity, negative = inhibition” value is 9.57% (inactive).

Turning to `O=c1[nH]cnc2nc[nH]c12`, the “activity, negative = inhibition” value is 14.3% (inactive).

For `O[C@@H]1CO[C@H]2[C@@H]1OC[C@@H]2O`, the “activity, negative = inhibition” value is 2.81% (inactive).

In the case of `CC(=O)NS(=O)(=O)c1ccc(N)cc1`, the “activity, negative = inhibition” value is 3.76% (inactive).

As for `C=CCNC(N)=S`, the “activity, negative = inhibition” value is 9.18% (inactive).

With `NC(N)=NCCN1CCCCCCC1`, the “activity, negative = inhibition” value was -2.99% [at 12.8 µM] (inactive).

Take `O=C1c2cccc(O)c2C(=O)c2c(O)cccc21`: the “activity, negative = inhibition” value was 3.17% (inactive).

For the molecule `NNC(=O)CP(=O)(c1ccccc1)c1ccccc1`, the “activity, negative = inhibition” value is -2.35% (inactive).

Turning to `Nc1ccncc1N`, the “activity, negative = inhibition” value is 6.91% (inactive).

As to `Cc1ccc(S(=O)(=O)NC(=O)NC2CCCCC2)cc1`, the “activity, negative = inhibition” value is 25.3% (inactive).

With `Cc1cc(-n2nc3ccc(Cl)cc3n2)c(O)c(C(C)(C)C)c1`, the “activity, negative = inhibition” value was 9.67% (inactive).

For the molecule `CN/C(=C\[N+](=O)[O-])NCCSCc1csc(CN(C)C)n1`, the “activity, negative = inhibition” value is -0.174% [at 12.8 µM] (inactive).

As to `CCN1CC(CCN2CCOCC2)C(c2ccccc2)(c2ccccc2)C1=O` (stereo not given), the “activity, negative = inhibition” value is -24.3% (inactive).

With `CCOC(=O)c1cccnc1`, the “activity, negative = inhibition” value was 4.01% (inactive).

For the molecule `O=C1c2ccccc2C(=O)C1c1ccc(Br)cc1`, the “activity, negative = inhibition” value is -10.7% (inactive).

In the next experiment the test system is TAB109. The experiment is described as above. The following applies: P. falciparum in erythrocytes, SYBR Green DNA, 72 h; series mostly up to 28.7 µM; activity, negative = inhibition: at the top concentration. Put shortly:
as §1
For `NC(=O)[C@@H]1CSSCCC(=O)N[C@@H](CCCCN=C(N)N)C(=O)NCC(=O)N[C@@H](CC(=O)O)C(=O)N[C@@H](Cc2c[nH]c3ccccc23)C(=O)N2CCC[C@H]2C(=O)N1` ([Mpa][hArg]GDWPC-NH2; disulfide 1-7), the “activity, negative = inhibition” value was 2.56% (inactive).

For the molecule `Cc1ccc(C(C)C)c(O)c1`, the “activity, negative = inhibition” value was 0.242% (inactive).

As to `CC[N+](C)(CC)CCOC(=O)C1c2ccccc2Oc2ccccc21`, the “activity, negative = inhibition” value is 8.01% (inactive).

On to `COc1ccccc1Oc1c(NS(=O)(=O)c2ccc(C(C)(C)C)cc2)nc(-c2ncccn2)nc1OCCO`, for which the “activity, negative = inhibition” value was -4.76% (inactive).

With `Cc1ccc(S(=O)(=O)NC(=O)NC2CCCCCCC2)cc1`, the “activity, negative = inhibition” value is 1.57% (inactive).

As for `CCCNC(C)(C)COC(=O)c1ccccc1`, the “activity, negative = inhibition” value is -5.68% (inactive).

Regarding `C[C@@H]1CCC[C@H](C)N1`, the “activity, negative = inhibition” value was 10.7% [at 12.8 µM] (inactive).

In the case of `CCOC(=O)[C@H](CCc1ccccc1)N[C@@H](C)C(=O)N1CCC[C@H]1C(=O)O`, the “activity, negative = inhibition” value is 6.42% (inactive).

As for `c1ccc2[nH]ccc2c1`, the “activity, negative = inhibition” value is 9.33% (inactive).

In the case of `NS(=O)(=O)c1ccc(C(=O)O)cc1`, the “activity, negative = inhibition” value was -22.3% (inactive).

Consider `O=C(Cn1ccnc1[N+](=O)[O-])NCc1ccccc1`, for which the “activity, negative = inhibition” value was 7.94% (inactive).

`O=c1[nH]cnc2nc[nH]c12`: the “activity, negative = inhibition” value was -1.43% (inactive).

For `O[C@@H]1CO[C@H]2[C@@H]1OC[C@@H]2O`, the “activity, negative = inhibition” value is 4.58% (inactive).

Regarding `CC(=O)NS(=O)(=O)c1ccc(N)cc1`, the “activity, negative = inhibition” value was 2.18% (inactive).

For the molecule `C=CCNC(N)=S`, the “activity, negative = inhibition” value was 7.04% (inactive).

Take `NC(N)=NCCN1CCCCCCC1`: the “activity, negative = inhibition” value was 4.03% [at 12.8 µM] (inactive).

As for `O=C1c2cccc(O)c2C(=O)c2c(O)cccc21`, the “activity, negative = inhibition” value was 11.8% (inactive).

For `NNC(=O)CP(=O)(c1ccccc1)c1ccccc1`, the “activity, negative = inhibition” value is 13.5% (inactive).

Take `Nc1ccncc1N`: the “activity, negative = inhibition” value is 5.96% (inactive).

As to `Cc1ccc(S(=O)(=O)NC(=O)NC2CCCCC2)cc1`, the “activity, negative = inhibition” value was -5.21% (inactive).

For `CN/C(=C\[N+](=O)[O-])NCCSCc1csc(CN(C)C)n1`, the “activity, negative = inhibition” value was 14.2% [at 12.8 µM] (inactive).

Consider `CCOC(=O)c1cccnc1`, for which the “activity, negative = inhibition” value is 0.0515% (inactive).

The next experiment has as its system TAB113. The description is as above. To be noted: P. falciparum in erythrocytes, SYBR Green DNA, 72 h; series mostly up to 28.7 µM; activity, negative = inhibition: at the top concentration. The method in brief:
as §1
In the case of `NC(=O)[C@@H]1CSSCCC(=O)N[C@@H](CCCCN=C(N)N)C(=O)NCC(=O)N[C@@H](CC(=O)O)C(=O)N[C@@H](Cc2c[nH]c3ccccc23)C(=O)N2CCC[C@H]2C(=O)N1` ([Mpa][hArg]GDWPC-NH2; disulfide 1-7), the “activity, negative = inhibition” value is 0.887% (inactive).

As for `Cc1ccc(C(C)C)c(O)c1`, the “activity, negative = inhibition” value is 1.76% (inactive).

Regarding `CC[N+](C)(CC)CCOC(=O)C1c2ccccc2Oc2ccccc21`, the “activity, negative = inhibition” value was 8.19% (inactive).

Take `Cc1ccc(S(=O)(=O)NC(=O)NC2CCCCCCC2)cc1`: the “activity, negative = inhibition” value was 0.453% (inactive).

In the case of `CCCNC(C)(C)COC(=O)c1ccccc1`, the “activity, negative = inhibition” value is 2.15% (inactive).

For the molecule `CCOC(=O)[C@H](CCc1ccccc1)N[C@@H](C)C(=O)N1CCC[C@H]1C(=O)O`, the “activity, negative = inhibition” value is 8.05% (inactive).

`c1ccc2[nH]ccc2c1`: the “activity, negative = inhibition” value was 4.82% (inactive).

Turning to `NS(=O)(=O)c1ccc(C(=O)O)cc1`, the “activity, negative = inhibition” value is 5.85% (inactive).

Take `O=C(Cn1ccnc1[N+](=O)[O-])NCc1ccccc1`: the “activity, negative = inhibition” value is 8.8% (inactive).

As to `O=c1[nH]cnc2nc[nH]c12`, the “activity, negative = inhibition” value is 7.26% (inactive).

As to `O[C@@H]1CO[C@H]2[C@@H]1OC[C@@H]2O`, the “activity, negative = inhibition” value was 4.37% (inactive).

Regarding `Cc1cc(OI)c(C(C)C)cc1-c1cc(C(C)C)c(OI)cc1C`, the Potency was 10 µM (active).

Consider `CC(=O)NS(=O)(=O)c1ccc(N)cc1`, for which the “activity, negative = inhibition” value was 18.2% (inactive).

As for `C=CCNC(N)=S`, the “activity, negative = inhibition” value is 12.4% (inactive).

With `NC(N)=NCCN1CCCCCCC1`, the “activity, negative = inhibition” value is -8.42% [at 12.8 µM] (inactive).

Take `O=C1c2cccc(O)c2C(=O)c2c(O)cccc21`: the “activity, negative = inhibition” value is 0.145% (inactive).

Turning to `NNC(=O)CP(=O)(c1ccccc1)c1ccccc1`, the “activity, negative = inhibition” value is -2.31% (inactive).

For `Nc1ccncc1N`, the “activity, negative = inhibition” value was 2.85% (inactive).

Consider `Cc1ccc(S(=O)(=O)NC(=O)NC2CCCCC2)cc1`, for which the “activity, negative = inhibition” value was 12.1% (inactive).

For the molecule `CN/C(=C\[N+](=O)[O-])NCCSCc1csc(CN(C)C)n1`, the “activity, negative = inhibition” value was 5.89% [at 12.8 µM] (inactive).

For `CCN1CC(CCN2CCOCC2)C(c2ccccc2)(c2ccccc2)C1=O` (stereo not given), the “activity, negative = inhibition” value was -23.4% (inactive).

As to `CCOC(=O)c1cccnc1`, the “activity, negative = inhibition” value was 7.29% (inactive).

Regarding `O=C1c2ccccc2C(=O)C1c1ccc(Br)cc1`, the Potency is 8.91 µM (active).
